Source: PubChem
CYP2C9 inhib = human CYP2C9 inhibition. inhibition, % at 5 µM. CYP2C9 Supersomes, luciferin-H conversion, luminescence. P11712. 20% of 96,000 active;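 active = blocking of liver enzyme CYP2C9 beyond about 50% at 5 µM, limit read from the data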
Target sequence (P11712 whole entry, looked up): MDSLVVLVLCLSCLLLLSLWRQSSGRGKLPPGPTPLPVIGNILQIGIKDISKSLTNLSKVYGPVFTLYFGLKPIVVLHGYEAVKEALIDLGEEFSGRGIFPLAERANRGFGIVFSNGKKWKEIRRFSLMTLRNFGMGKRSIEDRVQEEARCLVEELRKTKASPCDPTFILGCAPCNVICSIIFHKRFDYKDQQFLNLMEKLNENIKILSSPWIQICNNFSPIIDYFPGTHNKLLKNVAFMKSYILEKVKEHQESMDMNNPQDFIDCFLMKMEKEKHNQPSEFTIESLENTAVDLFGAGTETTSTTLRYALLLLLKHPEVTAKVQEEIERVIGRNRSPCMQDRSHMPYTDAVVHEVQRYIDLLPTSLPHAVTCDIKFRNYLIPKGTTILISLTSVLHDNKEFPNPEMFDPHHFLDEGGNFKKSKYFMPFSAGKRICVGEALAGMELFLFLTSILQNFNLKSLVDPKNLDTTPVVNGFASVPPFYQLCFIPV
PostGolgi ctrl = yeast control strain growth, post-Golgi counter-screen; inhibition, % at 10 µM; efflux-deficient yeast background strain, growth absorbance A615, 16 h; AID 738; 5% of 98,000 active
CYP2C19 act = activators of human cytochrome P450 2C19; 96,000 tested, under 10 active; P33261; activation factor at 5 µM; recombinant CYP2C19, luciferin-H EGE luminescence; stronger effect = higher value; 0 = fully inhibited enzyme, 1 = untreated enzyme; AID 1025;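 active = activation factor of at least 2 at 5 µM in the primary screen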
PostGolgi yeast = growth inhibition of a yeast mutant, post-Golgi transport screen | post-Golgi transport phenotypic cell assay | 0.9% of 98,000 active | AID 739 | inhibition, % at 10 µM;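 also: yeast cells grown in 1536-well plates; yeast grown about 18 h at 30C before absorbance read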
CYP2C19 inh = human CYP2C19 inhibition | CYP2C19 Supersomes, luciferin-H EGE luminescence, 30 min | inhibition, % at 5 µM | AID 778 | 21% of 96,000 active | P33261;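 active = CYP2C19 inhibition above a set limit at 5 µM in the primary screen, cut at about 50% in these data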
CYP2C9 activ = activators of human CYP2C9; recombinant CYP2C9, luciferin-H conversion, luminescence; stronger effect = higher value; factor 1 = untreated enzyme, 0 = blocked; activation factor at 5 µM; 1.4% of 96,000 active; AID 1024;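 active = activation factor of 2 or more for CYP2C9 at a 5 µM dose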
Numbers stand for hits; - = inactive; . = not tested or not shown. The list is not random: actives were taken first. Their share in the collection is about 32%. Rule as the data show it, unless noted: active = inhibition above about 30%; inactive = the rest.

SMILES	CYP2C9 inhib	PostGolgi ctrl	CYP2C19 act	PostGolgi yeast	CYP2C19 inh	CYP2C9 activ
CCCCSc1nnc([C@H](C)NC(=O)OC(C)(C)C)o1	-	-	-	-	75	-
COc1ccc(NC(=O)Cn2nc(Cc3cccnc3)c3ccccc3c2=O)cc1OC	-	-	-	-	-	-
O=C(Nc1cccc(Cl)c1)O/N=C\c1ccncc1	90	-	-	-	89	-
O=c1c2[nH]c3ccc(Cl)cc3c2ncn1CCN1CCCCC1	59.3	-	-	-	74.0	-
COc1cc(NC(=O)CSc2nc3ccccc3cc2Cc2ccccc2)cc(OC)c1	64	-	-	-	83	-
O=C(CSc1nnc(-c2ccco2)n1Cc1ccco1)NCc1cccs1	57.0	-	-	-	51.1	-
Cc1nc2c(C(=O)N3CCOCC3)cnn2c(C)c1Cc1cccc(Cl)c1	-	-	-	-	-	-
O=S(=O)(NCCc1ccccn1)c1ccc(F)c(F)c1	-	-	-	-	84.9	-
COc1ccc(C(=O)Cc2ccc(OC)c(OC)c2)c(OC)c1	-	-	-	-	99	-
O=C(Nc1cc(C(F)(F)F)ccc1N1CCCCC1)c1ccc(Br)o1	-	-	-	-	-	-
Cc1nc(NCc2ccco2)c2oc3ccccc3c2n1	63	-	-	-	77	-
Cc1c(Cl)c(-c2n[nH]c(=S)n2Cc2ccco2)nn1C	-	-	-	-	-	-
CCOC(=O)N1CCN(C(=O)C2c3cc(OC)c(OC)cc3C(=O)N3CCc4ccccc4C23)CC1 (stereo not given)	76	-	-	-	-	-
O=C(NC1CC1)C1CCN(Cc2cnn(-c3ccccc3)c2-n2cccc2)CC1	-	-	-	-	-	-
COc1ccc(NC(=O)CSc2nc3c(c(-c4cccs4)c2C#N)CN(C)CC3)cc1OC	64	-	-	-	-	-
CCN1C(=O)/C(=C2/Sc3ccc(OC)cc3N2C)SC1=Nc1cccc(O)c1	55	-	-	-	-	-
COc1ccccc1C(=O)N1CCN(S(=O)(=O)Cc2ccccc2)CC1	-	-	-	-	-	-
Cn1c(-c2ccc(CN3CCCCC3)o2)nc2ccccc21	-	-	-	-	-	-
N/C(Cc1ccc([N+](=O)[O-])cc1)=N\OC(=O)c1ccc([N+](=O)[O-])cc1	-	-	-	-	-	-
CCOC(=O)c1c(C)n(C)c2ccc(OC)c(NS(=O)(=O)c3ccc(Cl)s3)c12	-	34	-	-	-	-
COc1ccc(OC)c(NC(=O)c2cc(-c3cc(Cl)ccc3O)n[nH]2)c1	-	-	-	-	-	2.4
CCN(C(=O)C1CCN(S(=O)(=O)c2cccc3nonc23)CC1)c1ccccc1	-	-	-	-	-	-
CCCOc1cc(C)c(S(=O)(=O)NCCOC)cc1C	-	-	-	-	-	-
CCOC(=O)c1cn(CC)c2ccc(S(=O)(=O)N3CC(C)CC(C)C3)cc2c1=O (stereo not given)	.	-	.	-	.	.
Cc1ccc2nc(CSc3nc(C)ccc3C#N)[nH]c2c1	-	-	-	-	58	-
SMILES	CYP2C9 inhib	PostGolgi ctrl	CYP2C19 act	PostGolgi yeast	CYP2C19 inh	CYP2C9 activ
COC(=O)c1ccccc1NC1=C/C(=N\S(=O)(=O)c2cccs2)c2ccccc2C1=O	82.9	-	-	-	67.0	-
O=C(Nc1ncc2c(n1)-c1ccccc1CC2)c1ccc(Cl)cc1	.	-	.	-	.	.
CC(=O)NC(CCS(C)(=O)=O)C(=O)Nc1ccccc1Cl (stereo not given)	-	-	-	-	-	-
CN(C(=O)COc1cccc(Br)c1)C1CCS(=O)(=O)C1 (stereo not given)	-	-	-	-	-	-
Cc1nc2nc3c(cn2n1)C(=O)CC(C)(C)C3	-	-	-	-	-	-
O=c1c2cc(N3CCOCC3)ccc2[nH]c(=S)n1CCN1CCCC1	-	-	-	-	-	-
COc1ccc(CCC(C)Nc2cccc(F)c2)cc1 (stereo not given)	-	-	-	-	-	-
Cc1ccccc1CN1CCN(CC(=O)NCc2ccccc2)C1=O	-	-	-	-	-	-
CC1(C(=O)N(CC(=O)NC2CCCC2)Cc2ccco2)CC(=O)N=C2C=CC=CN21 (stereo not given)	-	-	-	-	-	-
CC(c1ccccc1)C1C(C#N)=C(N)OC2=C1C(=O)CCC2 (stereo not given)	-	-	-	-	62	-
COc1ccc(NC2CS(=O)(=O)CC2OC(=O)c2ccc(F)cc2)cc1 (stereo not given)	-	-	-	-	-	-
Cn1c(C(O)c2ccccc2)nc(Cl)c1Cl (stereo not given)	-	-	-	-	69.7	-
CC1=C(C#N)C(c2cccnc2)C2=C(CC(C)(C)CC2=O)N1 (stereo not given)	-	-	-	-	-	-
O=c1c2ccccc2nc(SCc2ccccc2Cl)n1Cc1ccccc1	.	-	.	-	.	.
O=C(CCN1C(=O)COc2ccccc21)NCc1ccco1	-	-	-	-	94	-
CCn1cc(C(=O)NCc2ccc3c(c2)OCO3)c(=O)c2cc(F)c(N3CCN(C(=O)c4ccco4)CC3)cc21	58	-	-	-	-	-
COc1cccc(C(=O)NC2CC3CCCC(C2)N3CC(=O)Nc2ccc(N(C)C)cc2)c1 (stereo not given)	79	-	-	-	-	-
Cn1c(=O)c2c(nc(SCC(=O)NC34CC5CC(CC(C5)C3)C4)n2C)n(C)c1=O	-	-	-	-	-	-
COc1ccccc1NC(=O)CN(c1ccc(C)cc1)S(=O)(=O)c1c(C)n[nH]c1C	96	-	-	-	70	-
c1cncc(-c2nc3c(ccc4ccccc43)[nH]2)c1	-	-	-	-	-	-
Clc1ccccc1CSC1=NCCCN1	-	-	-	-	-	-
COCc1[nH]nc2c1C(c1ccccc1F)C(C#N)=C(N)O2 (stereo not given)	-	-	-	-	-	-
CCOc1ccc2c(c1)c(C(C)=O)c(C)n2-c1ccccc1	99	41	-	-	99	-
O=c1[nH]c(Cc2cccs2)nc2ccccc12	-	-	-	-	-	-
COc1cc(S(=O)(=O)N2CCOCC2)ccc1NC(=O)c1cc2c(s1)CCC2	68	-	-	-	-	-
SMILES	CYP2C9 inhib	PostGolgi ctrl	CYP2C19 act	PostGolgi yeast	CYP2C19 inh	CYP2C9 activ
CCC(=O)Nc1ccc2nc(SCC(=O)N3CCCC3)sc2c1	-	-	-	-	-	-
COc1ccc(OC)c(NC(=O)C23CCC(C)(C(=O)C2)C3(C)C)c1 (stereo not given)	-	-	-	-	-	2.3
COCCNC(=O)CN1CCC(NC(=O)C(C)(C)C)CC1	-	-	-	37	-	-
Clc1ccc(-c2nn3c(-c4ccccc4)nnc3s2)cc1	-	-	-	-	81	-
Cc1ccc(S(=O)(=O)/C(C#N)=C/c2c(N3CCC(C(N)=O)CC3)nc3ccccn3c2=O)cc1	92	-	-	-	-	-
Cc1ccc(C(=O)N/C(=C\c2ccco2)C(=O)NCCCn2ccnc2)cc1C	70.7	-	-	-	78.8	-
O=C(CSc1n[nH]c(-c2ccccc2)n1)c1ccc(O)c(O)c1	55.7	-	-	-	64.0	-
O=C(O)CNC(=O)c1ccc2c(c1)OCCO2	-	-	-	-	-	-
